DT40 TDP1 CPT = growth inhibition of DT40 Tdp1-/-;hTDP1 cells with camptothecin (screen for TDP1 inhibitors). Potency, µM (top dose mostly 46.2 µM), for inactives: top-dose activity change, negative = growth inhibition, usual class: inhibitors. chicken DT40 Tdp1-/-;hTDP1 cells + 20 nM CPT, ATP luminescence, 48 h. actives 12% (n = 420,000); note: potency is the fitted concentration of half-maximal effect; nearly all actives have a fitted effect of over 55% in size
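Chicken DT40 Tdp1-/- cells complemented with human TDP1, 400 cells/well, exposed to compounds plus 20 nM camptothecin for at least 48 h at 37 C; viability read as ATP content by CellTiter-Glo luminescence.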
HT1080-NT tox = kills 2HG-producing HT-1080-NT fibrosarcoma cells. HT-1080-NT fibrosarcoma viability, CellTiter-Glo ATP luminescence, 48 h. Potency, µM (top dose mostly 46.1 µM), without a hit: top-dose activity, negative = less viability, usual class: cytotoxic. actives 1.6% (n = 360,000). AID 686970;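 note: NT is the 2HG producing partner of a matched IDH1 knockdown line; potency is the fitted concentration of half-maximal effect; 0% = DMSO-treated cells and -100% = media-only wells without cells; nearly all actives have a fitted effect of over 55% in size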
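Toxicity toward the 2HG-producing NT line was scored as %Activity, normalised to DMSO and no-cell wells, from CellTiter-Glo luminescence after 48 hours' treatment.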
HT1080 IDH1KD tx = toxicity to HT-1080 IDH1 knockdown cells (counter line); HT-1080 IDH1 knockdown viability, ATP luminescence, 48 h; Potency, µM (highest dose often 46.1 µM), for inactives: at the highest dose activity, negative = toxicity, hits mostly cytotoxic; actives 2% (n = 360,000); AID 686971;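 note: potency is the fitted concentration of half-maximal effect; 0% = DMSO wells and -100% = cell-free medium wells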
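Luminescent ATP read-out (CellTiter-Glo, 10 min at room temperature) after 48 h compound exposure at 37 °C gave viability of IDH1-knockdown HT-1080 cells. Activity was normalised to DMSO and cell-free wells, then fitted as concentration-response curves.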
uPA surface inh = inhibitors of cell surface uPA generation; cell surface uPA generation assay, qHTS; Potency, µM (series often up to 38.3 µM), for inactives: at the highest dose activity change, negative = inhibition, most hits filed as inhibitors; actives 0.31% (n = 330,000); active = well fitted inhibition curve with a large enough effect; inconclusive = small, poorly fitted or top-dose-only effect; inactive = no such curve, though single readings can be large or run the other way; tested in mouse RAW 264.7 cells; note: potency is the fitted concentration of half-maximal effect; nearly all actives have a fitted effect of over 55% in size
DT40 TDP1 no CPT = qHTS for Inhibitors of human tyrosyl-DNA phosphodiesterase 1 (TDP1): qHTS in cells in absence of CPT; DT40 Tdp1-/- hTDP1 cells, no CPT, ATP luminescence, 48 h; Potency, µM (highest dose often 46.2 µM), without a hit: at the top dose activity change, negative = growth inhibition, hits mostly inhibitors; actives 15% (n = 420,000); AID 686978, 2013; note: potency is the fitted concentration of half-maximal effect; nearly all actives have a fitted effect of over 55% in size
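DT40 Tdp1-/-;hTDP1 cells, no CPT (DMSO vehicle only), 400 cells/well; compounds pin-transferred; ≥48 hr, 37 °C; CellTiter-Glo 30 min RT dark, luminescence read.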
IL1B secr inh = inhibitors of inflammasome signaling (IL-1 beta secretion) | AID 743279 | actives 4.7% (n = 360,000) | activity change, % at 57.5 µM | THP-1 LPS/ATP IL-1B secretion, AlphaLISA, 16 h; active compounds read low; in the data active = activity change below about -50%; inconclusive = mostly about -30% to -49%
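THP-1 cells pretreated 1 hr with compounds (up to 57.5 uM final), then stimulated with LPS (250 ng/mL final) plus ATP (1.25 mM final); secreted IL-1B measured by AlphaLISA after 16 hr, decreased signal indicating inhibition.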
Active calls of the source: *; ? = inconclusive; / = not tested or not shown; [ ] = dose if it differs, or a comment. The list is not random: actives were taken first. Their share in the collection is about 19%. Unless noted, calls come from the whole dose curve; as a rule, active = well fitted curve in the direction sought with a large enough effect; inconclusive = small, poorly fitted or top-dose-only effect, or another doubt; inactive = no such curve, though single readings can be large; an effect the other way counts as inactive or inconclusive. Unless noted, % is set by controls: 0 for no effect and ±100 for the full control effect.

SMILES	DT40 TDP1 CPT	HT1080-NT tox	HT1080 IDH1KD tx	uPA surface inh	DT40 TDP1 no CPT	IL1B secr inh
COc1cc2ccc(C=O)cc2cc1OC	16%	0%	-4%	/	14%	-26
CCOC(=O)c1ccc(NNC(=O)CC)c([N+](=O)[O-])c1	-7%	-6%	-1%	8%	-12%	9
CCOc1ccccc1NC(=O)c1c(NCc2ccc(C)o2)sc2c1CCC(C)C2 (stereo not drawn)	-11%	/	/	/	-16%	/
N#CCSc1nc2ccccc2o1	17%	-1%	6%	-3%	-7%	-2
Cc1ccc(CNC(=S)Nc2ccc(C)c([N+](=O)[O-])c2)cc1	23µM*	6%	1%	1%	15µM*	13
CCCN(CC(=O)Nc1ccccc1C)C(=O)c1ccc(S(=O)(=O)N2CCCCCC2)cc1	6%	1%	1%	-9%	0%	-3
COC(=O)c1ccc(CNS(=O)(=O)c2ccc3ccccc3c2)cc1	-1%	-9%	-9%	5%	-17%	62
Cc1ccc(Cn2c(C(C)Nc3nc(-c4ccc(F)cc4)cs3)nc3cc(C(F)(F)F)ccc32)cc1 (stereo not drawn)	21µM*	-3%	-5%	9%	?	-25
CCC(=O)OC1CC(C)N(C(=O)c2ccccc2)c2ccc(C)cc21 (stereo not drawn)	11µM*	-1%	-2%	7%	14µM*	-6
COc1cc(OC)cc(C(=O)NN2CCOCC2)c1	-8%	-2%	15%	8%	23%	-6
Cc1nnc(N(C)C(=O)c2ccc3c(c2)OCO3)s1	2%	12%	-7%	3%	0%	-15
CC/C(=N\N=C(/CC)c1ccccc1N)c1ccccc1N	29µM*	-1%	2%	1%	23µM*	-1
Cc1cccc(N2CCN(C(=O)CN3C(=O)COc4ccc(S(=O)(=O)N5CCCCCC5)cc43)CC2)c1C	?	/	/	/	16µM*	/
CCN1CCN(c2ccc(S(=O)(=O)N3CCCC3)cn2)CC1	0%	9%	2%	0%	-2%	-3
O=C(Nc1ccc2c(c1)OCCO2)C(c1ccc(C(F)(F)F)cc1)n1c(=O)c(-c2cc3ccccc3[nH]2)nc2ccccc21 (stereo not drawn)	?	?	16µM*	/	?	-8
COc1ccccc1N1CC(C(=O)OC(C)C(=O)Nc2ccc(F)cc2)CC1=O (stereo not drawn)	5%	5%	-1%	/	5%	1
CC(=O)N1c2ccccc2C(=O)C1N1CCN(c2ccc(F)cc2)CC1 (stereo not drawn)	?	/	/	/	15µM*	/
O=C(OCC#Cc1c(COC(=O)c2ccccc2)nnn1Cc1ccccc1)c1ccccc1	18µM*	-6%	2%	2%	?	4
CN(C)CCCNS(=O)(=O)c1ccc(-n2nnc3ccccc32)c([N+](=O)[O-])c1	?	?	-15%	-15%	?	34
C[C@H](NC(=O)C1CC(=O)N(c2ccc3c(c2)OCO3)C1)C(=O)NC1CCCCC1 (stereo partly drawn)	?	11%	16%	4%	?	-20
Cc1ccc(CNC(=O)C2CCN(S(=O)(=O)c3ccc(F)cc3)CC2)cc1	-20%	/	/	/	-23%	/
Cc1cc(N2CCN(C(C(=O)NC3CCCC3)c3ccc(F)cc3)CC2)c2ccccc2n1 (stereo not drawn)	18µM*	?	?	/	?	-2
COc1cccc(-c2cc(C(F)(F)F)n3nc(C)c(-c4ccccc4)c3n2)c1	-6%	/	/	/	-22%	/
CCCNc1nc2c(c(=O)n(C)c(=O)n2C)n1CCC(C)C	16µM*	-13%	-8%	-7%	16µM*	-15
CC(=O)Nc1ccc(NC(=O)COc2cccc3ccccc23)cc1	9.2µM*	-11%	-7%	/	8.2µM*	-3
SMILES	DT40 TDP1 CPT	HT1080-NT tox	HT1080 IDH1KD tx	uPA surface inh	DT40 TDP1 no CPT	IL1B secr inh
Cc1ccc(S(=O)(=O)N2CCCC2CNC(=O)c2ccc(F)c(F)c2)cc1 (stereo not drawn)	?	7%	-3%	-10%	18µM*	-6
Cc1cccc(NC(=O)C2CCCN(S(=O)(=O)c3ccc4c(c3)oc(=O)n4C)C2)c1C (stereo not drawn)	-5%	/	/	/	-27%	/
CC1(C(=O)NC(=S)NNC(=O)c2ccncc2)CCCCC1	13µM*	-19%	?	-1%	16µM*	15
CC(=O)c1ccc(NS(=O)(=O)c2ccc(-c3cnc(C4CC4)o3)cc2)cc1	-29%	-14%	-12%	-1%	?	59
O=C(N/N=C/c1cc(Br)ccc1O)C(=O)Nc1ccccc1OC(F)(F)C(F)F	5µM*	1.4µM*	0.89µM*	/	2.8µM*	156
Cc1cc(C)c(C)c(OC(=O)c2sc(Cl)nc2C)c1	7.3µM*	-10%	-21%	-10%	8.2µM*	-104*
CC#CC[N+](C)(C)CC(=O)c1ccccc1	7%	1%	13%	-1%	25%	3
COC(=O)N1CCC2(CC1)CCN(c1ccccn1)CC2	18%	/	/	/	-24%	/
CCCCC(=O)NCCc1c(Cc2ccccc2)[nH]c2ccccc12	?	/	/	/	18µM*	/
COc1ccc(-c2cc(C)no2)cc1S(=O)(=O)N1CCOc2ccccc21	?	0%	-5%	-2%	18µM*	22
CCOC(=O)C1CCCN(C(=O)CN2C(=O)/C(=C/c3ccc(OC)cc3)Oc3ccccc32)C1 (stereo not drawn)	?	-12%	-5%	-20%	13µM*	-20
O=C(Nc1ccc(N2CCOCC2)c(Cl)c1)c1ccc(Br)o1	?	?	-8%	-1%	11µM*	-74*
C[C@H](NC(=O)Nc1cccc(Br)c1)C(=O)O	?	21%	9%	1%	10%	14
O=[N+]([O-])c1ccc(NN=C(Oc2ccccc2)c2ccc([N+](=O)[O-])cc2)cc1	-17%	1%	0%	/	?	?
O=C(Nc1cccc(S(=O)(=O)N2CCCCC2)c1)c1ccccn1	-19%	14%	14%	7%	-26%	-84*
Cc1cccc(C)c1NC(=O)C(c1ccc(-c2ccccc2)cc1)n1c(=O)c(-c2cc3ccccc3[nH]2)nc2ccccc21 (stereo not drawn)	?	-3%	-13%	/	?	52
CC(C)(C)c1ccc(C(=O)N/N=C/c2ccccn2)cc1	9.2µM*	?	?	?	5.8µM*	161
Cc1ccccc1N(CC(=O)NCC1CCCO1)C(=O)CCC(=O)Nc1nccs1 (stereo not drawn)	1%	4%	6%	-10%	-23%	7

Source: PubChem BioAssay
